Inconclusive results are not listed. Activity calls are given as the source filed them. The calls were made as follows: active = hit-call score of the fitted dose curve at least 0.9, where 1 is the maximum; inconclusive = response in the unintended direction; inactive = score below 0.9.
Legend:
[1] = ATG_Hpa5_TRANS: Attagene TRANS-FACTORIAL HepG2 Assay for human GAL4-Hpa5 Hepatocyte Transcription Factor Basal Promoter (AID 2282975); conditions: HepG2 Attagene GAL4-Hpa5 transcription reporter;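 also: hits are increases in reporter mRNA over DMSO baseline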
Procedure, shortened: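 Gain-of-signal versus DMSO is fitted for reporter mRNA quantified by RT-PCR and capillary electrophoresis after 24 h exposure. This endpoint is an internal background marker in transiently transfected HepG2 cells carrying GAL4-UAS reporter units.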

[2] = target: Glucocorticoid receptor (Homo sapiens) (UniProt P04150); test: ATG_GR_TRANS: Attagene TRANS-FACTORIAL HepG2 Assay for human Glucocorticoid Receptor (GR) (AID 2282978); conditions: HepG2 Attagene TRANS GR reporter, mRNA transcription;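 also: activators score as hits since higher reporter transcript over DMSO is fitted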
Chain of Glucocorticoid receptor (Homo sapiens) (P04150 whole entry, looked up, the tested form may be a part): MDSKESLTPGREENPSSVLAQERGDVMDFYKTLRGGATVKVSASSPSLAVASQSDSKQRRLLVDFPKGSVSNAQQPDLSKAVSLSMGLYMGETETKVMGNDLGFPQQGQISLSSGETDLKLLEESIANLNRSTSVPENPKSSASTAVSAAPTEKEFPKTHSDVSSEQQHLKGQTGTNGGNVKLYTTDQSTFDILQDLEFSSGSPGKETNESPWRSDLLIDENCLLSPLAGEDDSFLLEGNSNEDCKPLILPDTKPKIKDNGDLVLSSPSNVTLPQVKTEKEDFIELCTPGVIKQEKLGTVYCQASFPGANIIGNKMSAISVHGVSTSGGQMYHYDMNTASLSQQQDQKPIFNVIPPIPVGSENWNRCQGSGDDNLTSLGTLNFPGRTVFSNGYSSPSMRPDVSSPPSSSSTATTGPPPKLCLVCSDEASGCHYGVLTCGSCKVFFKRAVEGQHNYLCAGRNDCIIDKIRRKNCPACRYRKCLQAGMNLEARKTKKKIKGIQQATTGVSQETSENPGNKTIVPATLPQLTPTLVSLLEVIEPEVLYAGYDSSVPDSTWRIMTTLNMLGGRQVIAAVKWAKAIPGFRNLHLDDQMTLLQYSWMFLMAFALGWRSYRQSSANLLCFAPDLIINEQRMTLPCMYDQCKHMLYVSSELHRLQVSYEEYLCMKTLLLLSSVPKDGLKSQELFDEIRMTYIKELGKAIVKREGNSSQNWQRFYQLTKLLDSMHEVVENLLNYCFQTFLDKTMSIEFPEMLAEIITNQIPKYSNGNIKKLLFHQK
Procedure, shortened: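 HepG2 cells transiently transfected with multiplexed reporter units in which chimeric NR-GAL4 proteins drive GAL4-UAS reporters; 24 h compound exposure. Reporter mRNA measured by RT-PCR, 6-FAM labelling, HpaI digestion and capillary electrophoresis; gain-of-signal fitted versus DMSO.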

[3] = target: Oxysterols receptor LXR-alpha (Homo sapiens) (UniProt Q13133); test: ATG_LXRa_TRANS: Attagene TRANS-FACTORIAL HepG2 Assay for human Liver X Receptor alpha (LXRa) (AID 2282980); conditions: HepG2 Attagene TRANS reporter, LXRa transactivation
Chain of Oxysterols receptor LXR-alpha (Homo sapiens) (Q13133 whole entry, looked up): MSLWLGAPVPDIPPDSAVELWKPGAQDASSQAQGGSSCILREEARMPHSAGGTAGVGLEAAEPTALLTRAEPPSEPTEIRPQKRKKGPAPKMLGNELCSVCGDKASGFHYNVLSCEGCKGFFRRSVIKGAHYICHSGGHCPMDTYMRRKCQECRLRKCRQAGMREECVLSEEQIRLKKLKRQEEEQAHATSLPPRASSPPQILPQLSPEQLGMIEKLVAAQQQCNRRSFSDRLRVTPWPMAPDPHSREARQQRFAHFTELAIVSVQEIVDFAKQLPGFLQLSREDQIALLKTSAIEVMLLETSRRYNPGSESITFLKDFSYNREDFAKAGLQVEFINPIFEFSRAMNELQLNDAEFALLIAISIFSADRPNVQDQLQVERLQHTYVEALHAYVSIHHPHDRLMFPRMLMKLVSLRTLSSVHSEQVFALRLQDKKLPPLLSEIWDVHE
Procedure, shortened: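 Transient HepG2 transfectants, 24 h dosing, RT-PCR/CE mRNA reporter quantitation; gain-of-signal vs DMSO.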

[4] = target: Oxysterols receptor LXR-beta (Homo sapiens) (UniProt P55055); test: ATG_LXRb_TRANS: Attagene TRANS-FACTORIAL HepG2 Assay for human Liver X Receptor beta (LXRb) (AID 2282981); conditions: HepG2 Attagene TRANS GAL4-LXRb reporter, mRNA
Chain of Oxysterols receptor LXR-beta (Homo sapiens) (P55055 whole entry, looked up, the tested form may be a part): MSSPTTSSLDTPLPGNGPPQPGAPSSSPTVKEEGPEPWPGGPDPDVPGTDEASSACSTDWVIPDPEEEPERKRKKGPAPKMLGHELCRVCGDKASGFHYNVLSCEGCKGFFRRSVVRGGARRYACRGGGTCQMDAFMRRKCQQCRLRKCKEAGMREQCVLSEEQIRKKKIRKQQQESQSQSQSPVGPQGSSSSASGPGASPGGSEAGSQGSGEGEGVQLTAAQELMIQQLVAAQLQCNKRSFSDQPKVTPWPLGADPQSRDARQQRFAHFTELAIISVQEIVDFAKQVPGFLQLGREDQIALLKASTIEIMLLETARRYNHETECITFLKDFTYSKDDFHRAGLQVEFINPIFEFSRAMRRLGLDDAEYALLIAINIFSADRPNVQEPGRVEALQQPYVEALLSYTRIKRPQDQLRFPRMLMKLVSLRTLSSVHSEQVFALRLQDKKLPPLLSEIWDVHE
Procedure, shortened: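 Measures induction of a Gal4-driven reporter transcript in HepG2 cells expressing an exogenous LXRb-Gal4 fusion. Cells are exposed to compound for 24 h before RNA isolation and RT-PCR with capillary electrophoresis detection.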

[5] = target: Hepatocyte nuclear factor 4-alpha (Homo sapiens) (UniProt P41235); test: ATG_HNF4a_TRANS: Attagene TRANS-FACTORIAL HepG2 Assay for human Hepatocyte Nuclear Factor 4 alpha (HNF4a) (AID 2282982); conditions: HepG2 HNF4a transactivation reporter, mRNA readout
Chain of Hepatocyte nuclear factor 4-alpha (Homo sapiens) (P41235 whole entry, looked up, the tested form may be a part): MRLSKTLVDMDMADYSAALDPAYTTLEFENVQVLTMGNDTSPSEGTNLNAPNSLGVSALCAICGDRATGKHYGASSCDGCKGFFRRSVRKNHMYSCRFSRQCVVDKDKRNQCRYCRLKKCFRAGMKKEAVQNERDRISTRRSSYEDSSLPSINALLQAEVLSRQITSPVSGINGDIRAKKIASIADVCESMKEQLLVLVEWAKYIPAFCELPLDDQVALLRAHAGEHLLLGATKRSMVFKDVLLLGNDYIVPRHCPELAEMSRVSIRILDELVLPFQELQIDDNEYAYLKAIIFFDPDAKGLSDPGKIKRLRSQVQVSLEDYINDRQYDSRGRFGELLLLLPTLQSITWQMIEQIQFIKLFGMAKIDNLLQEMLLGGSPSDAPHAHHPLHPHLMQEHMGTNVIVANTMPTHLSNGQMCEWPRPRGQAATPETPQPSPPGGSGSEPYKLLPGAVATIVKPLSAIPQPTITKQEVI
Procedure, shortened: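 In this trans-factorial format, a chimeric HNF4a-GAL4 fusion drives a GAL4-UAS reporter in transfected HepG2 liver cells. After 24 h treatment, reporter mRNA induction is measured by RT-PCR with capillary electrophoresis, relative to DMSO.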

[6] = target: Bile acid receptor (Homo sapiens) (UniProt Q96RI1); test: ATG_FXR_TRANS: Attagene TRANS-FACTORIAL HepG2 Assay for Farnesoid X Receptor (FXR) (AID 2282979); conditions: HepG2 Attagene TRANS FXR-GAL4 reporter transcription;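 also: hits raise reporter mRNA above DMSO so AC50 marks FXR activation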
Chain of Bile acid receptor (Homo sapiens) (Q96RI1 whole entry, looked up, the tested form may be a part): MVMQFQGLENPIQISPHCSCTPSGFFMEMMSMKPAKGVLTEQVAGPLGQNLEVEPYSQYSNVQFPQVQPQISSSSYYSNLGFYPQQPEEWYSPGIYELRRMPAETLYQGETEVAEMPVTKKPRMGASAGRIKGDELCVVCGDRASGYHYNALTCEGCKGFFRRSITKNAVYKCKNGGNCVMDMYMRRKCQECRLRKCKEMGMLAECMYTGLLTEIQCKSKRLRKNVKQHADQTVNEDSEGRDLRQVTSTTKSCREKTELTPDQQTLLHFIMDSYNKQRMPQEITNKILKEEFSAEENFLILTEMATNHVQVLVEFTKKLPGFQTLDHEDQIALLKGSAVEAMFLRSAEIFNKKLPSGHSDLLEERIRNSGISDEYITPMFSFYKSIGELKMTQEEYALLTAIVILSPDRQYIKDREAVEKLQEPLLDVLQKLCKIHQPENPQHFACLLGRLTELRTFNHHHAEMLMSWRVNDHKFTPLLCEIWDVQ
Procedure, shortened: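 Chimeric FXR-GAL4 activity in transiently transfected human HepG2 liver cells is scored as induction of reporter mRNA after 24 h of dosing. Detection uses RT-PCR with fluorescent labelling and capillary electrophoresis, with DMSO serving as baseline.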

[7] = ATG_M_06_TRANS: Attagene TRANS-FACTORIAL HepG2 Assay for M06 Transcription Factor (Internal Marker) (AID 2282983); conditions: HepG2 Attagene TRANS M06 internal marker reporter;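 also: reporter transcript level by RT-PCR then capillary electrophoresis fluorescence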
Procedure, shortened: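 Human liver HepG2 cells bearing transiently transfected chimeric NR-GAL4 reporter units were treated with chemicals for 24 h. Total RNA was reverse-transcribed, reporter sequences amplified and labelled, then quantified by capillary electrophoresis. Activity was fitted upward relative to DMSO.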

[8] = ATG_M_32_TRANS: Attagene TRANS-FACTORIAL HepG2 Assay for M32 Transcription Factor (Internal Marker) (AID 2282984); conditions: HepG2 Attagene TRANS M32 internal marker reporter;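 also: transcript level of a background control reporter unit measured by RT-PCR and capillary electrophoresis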
Procedure, shortened: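 After 24 h dosing of transfected HepG2 cells, total RNA was reverse-transcribed, reporter sequences PCR-amplified, 6-FAM labelled by primer extension and HpaI-digested before capillary electrophoresis. Signal increase over DMSO was fitted.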

[9] = target: Estrogen-related receptor gamma (Homo sapiens) (UniProt P62508); test: ATG_ERRg_TRANS: Attagene TRANS-FACTORIAL HepG2 Assay for human Estrogen-Related Receptor gamma (ERRg) (AID 2282977); conditions: HepG2 Attagene TRANS reporter, ERRg transactivation;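 also: hits increase reporter signal over DMSO so potencies reflect activators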
Chain of Estrogen-related receptor gamma (Homo sapiens) (P62508 whole entry, looked up, the tested form may be a part): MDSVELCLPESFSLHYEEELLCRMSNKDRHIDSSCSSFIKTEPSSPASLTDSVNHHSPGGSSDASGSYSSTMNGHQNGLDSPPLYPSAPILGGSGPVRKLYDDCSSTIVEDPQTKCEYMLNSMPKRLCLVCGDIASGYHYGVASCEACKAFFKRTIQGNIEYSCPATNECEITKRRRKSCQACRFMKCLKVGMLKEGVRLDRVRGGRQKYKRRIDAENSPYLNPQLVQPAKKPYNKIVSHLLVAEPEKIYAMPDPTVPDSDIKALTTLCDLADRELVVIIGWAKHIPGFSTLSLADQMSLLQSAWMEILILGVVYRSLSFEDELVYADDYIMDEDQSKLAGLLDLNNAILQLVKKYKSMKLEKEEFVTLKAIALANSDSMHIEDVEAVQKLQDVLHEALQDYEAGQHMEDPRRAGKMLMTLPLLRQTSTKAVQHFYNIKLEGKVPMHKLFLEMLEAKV
Procedure, shortened: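 Exogenous NR-Gal4 chimera activity measured as reporter transcript induction after 24 h in transiently transfected HepG2 cells. RNA reverse-transcribed, PCR-amplified, 6-FAM-labelled and resolved by capillary electrophoresis; increase over DMSO baseline.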

[10] = ATG_GAL4_TRANS: Attagene TRANS-FACTORIAL HepG2 Assay for GAL4 (Internal Marker) (AID 2282976); conditions: HepG2 Attagene TRANS GAL4 internal marker reporter
Procedure, shortened: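 Fluorescence from capillary electrophoresis of labelled RT-PCR products quantifies reporter mRNA induction after 24 h dosing of HepG2 cells carrying transfected GAL4-UAS reporter transcription units. Vehicle DMSO serves as baseline.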

Measured: AC50

COC(=O)NC(=S)Nc1ccccc1NC(=S)NC(=O)OC
inactive: [1] | [2] | [3] | [4] | [5]

COCc1cnc(C2=NC(C)(C(C)C)C(=O)N2)c(C(=O)O)c1 (stereo unspecified)
inactive: [1] | [2] | [6] | [5] | [7] | [8]

O=C1C2CC=CCC2C(=O)N1SC(Cl)(Cl)Cl (stereo unspecified)
inactive: [1] | [9] | [3] | [5] | [8]

Cc1c(COC(=O)[C@@H]2[C@H](/C=C(\Cl)C(F)(F)F)C2(C)C)cccc1-c1ccccc1
inactive: [1] | [10] | [5] | [7] | [8]

O=C(Nc1ccccc1-c1ccc(Cl)cc1)c1cccnc1Cl
not listed: [3] | [6] | [10]
inactive: all other assays above

Cc1cc(C)nc(Nc2ccccc2)n1
not listed: [6] | [10]
inactive: all other assays above

CCOP(=S)(OCC)Oc1nc(Cl)n(C(C)C)n1
inactive: [1] | [2] | [5] | [7] | [8]
active: [3] 14.9 µM

CC(C)Oc1cccc(NC(=O)c2ccccc2C(F)(F)F)c1
inactive: [1] | [9] | [2] | [3] | [5] | [8]

Cc1nc(N(C)C)nc(OC(=O)N(C)C)c1C
inactive: [1] | [2] | [6]

N#Cc1c(Cl)cccc1Cl
inactive: [1] | [9] | [2] | [3] | [8]

COCC(=O)N(c1c(C)cccc1C)C(C)C(=O)OC (stereo unspecified)
inactive: [1] | [9] | [6] | [8]

CSC(=O)c1c(C(F)F)nc(C(F)(F)F)c(C(=O)SC)c1CC(C)C
inactive: [1] | [10] | [2] | [5] | [7] | [8]
